Only some compounds are listed: those with a hit (about 3.3% of all), similar ones and a draw of the others.
TbPYK inhibitor: blocks Trypanosoma brucei pyruvate kinase. 410,000 compounds, 0.12% hits. Potency, µM (titrated, usually from 76.8 µM), without a hit: at the highest dose activity, negative = inhibition, actives largely listed as inhibitors. AID 624173. TbPYK enzyme, Kinase-Glo Plus ATP luminescence, 45 min. Q57TT1; note: nearly all actives have a fitted effect of over 50% in size
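Readout: single end-point luminescence (Kinase-Glo Plus, 10 min). Reaction conditions were TbPYK/substrate plus 130 uM ADP, 45 min at RT, pH 7.2 TEA buffer. No-enzyme wells served as controls, and data were normalized before concentration-response fitting.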
LmPK inhibitor: inhibitors of Leishmania mexicana pyruvate kinase; Q27686; purified LmPK, Kinase-Glo ATP luminescence, 1 h; Potency, µM (highest dose often 57.5 µM), for inactives: at the highest dose activity change, negative = inhibition, usual class: inhibitors; 290,000 compounds, 0.37% hits; AID 1721
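0.1 nM LmPK, 0.5 mM PEP, 0.1 mM ADP; 50 mM imidazole pH 7.2, 7 mM MgCl2, 50 mM KCl; 1 h RT. Kinase-Glo luminescence readout, normalized to no-enzyme (full inhibition) and uninhibited wells.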
Sm TGR block: inhibitors of Schistosoma mansoni thioredoxin glutathione reductase | Q962Y6 | purified TGR, DTNB reduction, TNB absorbance 405 nm | Potency, µM (top dose mostly 114 µM), for inactives: at the highest dose activity change, negative = inhibition, usual class: inhibitors | 360,000 compounds, 3% hits | AID 485364; note: nearly all actives have a fitted effect of over 60% in size
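TGR 20 nM + NADPH 100 uM (dispensed conc.), cpd preinc 15 min RT; start with NADPH (500 uM addition) then DTNB (15 mM addition). Kinetic TNB absorbance, 405 nm filter. Four-parameter Hill fit across titration.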
RE007 growth inh: less growth of the S. pombe RE007 Vpr strain. S. pombe RE007 Vpr strain, BacTiter-Glo ATP luminescence, 24 h. Potency, µM (top dose mostly 92.2 µM), for inactives: top-dose activity change, negative = less growth, hits mostly inhibitors. 360,000 compounds, 0.21% hits. AID 651644; active = well fitted falling curve with a large enough effect; inconclusive = small, poorly fitted or top-dose-only effect; inactive = no such curve, though single readings can be large or run the other way; note: nearly all actives have a fitted effect of over 50% in size
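Fission yeast strain RE007, carrying one chromosomally integrated HIV-1 vpr copy, was seeded at OD 0.01 in PMG+AL medium with 23 nL pinned compound. After 24 h at 30 °C and 99% humidity, viability was read by BacTiter-Glo luminescence.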
FBPA Giardia inh: Giardia lamblia aldolase inhibition | 290,000 compounds, 0.71% hits | AID 2451 | purified Giardia FBPA | Potency, µM (doses to about 59.6 µM), without a hit: at the highest dose activity, negative = inhibition, hits mostly inhibitors; note: nearly all actives have a fitted effect of over 55% in size
Target sequence (A8B2U2 whole entry, looked up): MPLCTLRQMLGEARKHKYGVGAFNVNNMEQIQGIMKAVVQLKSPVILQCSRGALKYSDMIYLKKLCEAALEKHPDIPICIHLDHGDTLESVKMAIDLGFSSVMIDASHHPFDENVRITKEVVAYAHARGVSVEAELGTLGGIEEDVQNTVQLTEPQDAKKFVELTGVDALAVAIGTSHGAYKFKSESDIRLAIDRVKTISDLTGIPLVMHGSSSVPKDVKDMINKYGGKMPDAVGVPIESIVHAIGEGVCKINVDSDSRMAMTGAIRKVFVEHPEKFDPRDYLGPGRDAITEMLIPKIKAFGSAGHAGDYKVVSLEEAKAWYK
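Giardia FBPA (40 nM reagent) was preincubated 10 min at RT with compound (up to 57.5 uM final), then substrate plus GAPDH/TPI/NAD/arsenate coupling system with diaphorase/resazurin was added; resorufin fluorescence (525/598 nm) was read after 20 min.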
An asterisk follows results filed as active; ? = inconclusive; . = no result shown; [ ] = dose if it differs, or a comment. Unless noted, calls come from the whole dose curve; as a rule, active = well fitted curve in the direction sought with a large enough effect; inconclusive = small, poorly fitted or top-dose-only effect, or another doubt; inactive = no such curve, though single readings can be large; an effect the other way counts as inactive or inconclusive. % is set by controls: 0 for no effect and ±100 for the full control effect; potency is the fitted concentration of half-maximal effect.

SMILES	TbPYK inhibitor	LmPK inhibitor	Sm TGR block	RE007 growth inh	FBPA Giardia inh
O=C1/C(=C/c2ccncc2)SC(=S)N1C1CCCCC1	-4.8%	0.3%	-15.5%	0.9%	1.1%
COCCN(C(=O)COC(=O)c1ccc(Cl)nc1)c1c(N)n(Cc2ccccc2)c(=O)[nH]c1=O	-1.0%	.	1.0%	16.2%	.
O=C1/C(=C/N(C(=O)c2ccco2)c2ccc(Cl)cc2)Sc2ccccc21	-17.0%	?	39.8µM*	?	-0.4%
Cc1ccc2occ(/C=N/NC(=O)[C@@H](N)Cc3ccccc3)c(=O)c2c1	-1.5%	1.7%	-11.7%	-9.8%	-12.7%
O=C1c2cccnc2C(Nc2cccc(F)c2)N1Cc1ccco1 (configuration not stated)	2.0%	2.8%	35.5µM*	18.2%	0.1%
Cc1cccc(N2CCN(C(=O)c3cc4c(=O)oc5ccccc5c4s3)CC2)c1C	4.8%	.	-0.1%	.	.
C/C(=N\Nc1nnc(C)c(=O)[nH]1)C(=O)O	-5.5%	12.6%	1.1%	12.0%	3.54µM*
CC(=O)c1ccc(NC(=S)Nc2cccc(S(=O)(=O)Nc3c(C)n(C)n(-c4ccccc4)c3=O)c2)cc1	-14.6%	2.5%	14.1µM*	-29.5%	-7.3%
COc1cc2c(cc1OC)CN(C(=O)c1ccccc1C(=O)O)CC2	-15.1%	1.8%	79.4µM*	-7.0%	1.2%
O=C(Nc1nc2ccc(F)cc2s1)C1=COCCO1	?	.	-4.8%	?	.
COc1cccc(C=Nc2ccccc2C#N)c1O	-14.2%	14.1µM*	1.1%	-11.5%	5.9%
O=c1oc2ccccc2cc1-c1nc2ccccc2o1	-4.9%	?	0.3%	?	.
CC(=O)Nc1cccc(-c2ccnc3c2CC(C)(C(=O)NCCc2ccccc2)O3)c1 (configuration not stated)	-4.6%	.	.	-7.0%[18.4 µM]	.
CC(=O)Oc1ccc(OC(C)=O)c(SCCCCCN2CCOCC2)c1	-2.1%	?	50.1µM*	-25.9%	?
O=C(/C=C/Nc1cccc(O)c1)c1ccccc1	-11.7%	14.1µM*	?	0.8%	-2.3%
Cc1ccc(CNc2ncnc3ccc(-c4c(C)noc4C)cc23)o1	.	.	.	.	-1.3%
O=C(CSc1nnc(COc2ccccc2F)n1-c1ccccc1)NCc1ccco1	-16.9%	-3.4%	39.8µM*	4.9%	-13.7%
COc1ccc(NC(=O)CN2CCN(CC(=O)Nc3ccc(OC)c(OC)c3)CC2)cc1	-2.4%	-8.0%	-19.9%	5.2%	-2.6%
CCc1ccc(C(O)c2ncc(-c3ccccc3OC)[nH]2)cc1 (configuration not stated)	-6.0%	.	.	-24.6%	.
CCOc1ccc(NC(=O)c2sc3nc4n(c(=O)c3c2C)CCCC4)cc1	5.6%	.	31.6µM*	.	.
CNc1ccc(Br)cc(C(=O)/C=C/c2ccc3c(c2)OCO3)c1=O	-17.2%	-0.5%	2.82µM*	-21.9%	?
COc1ccc(C(=O)NC(=S)NC(C)C)cc1Br	-5.0%	0.0%	15.8µM*	-11.8%	-0.3%
COc1ccc(C(C(=O)NC2CCCC2)N(C(=O)c2ccco2)c2cccc(C(C)=O)c2)cc1OC (configuration not stated)	-1.0%	-3.9%	8.0%	7.5%	.
O=C1c2oc3ccccc3c(=O)c2C(c2cccc(O)c2)N1CCCN1CCOCC1 (configuration not stated)	-14.3%	9.7%	39.8µM*	18.7%	-4.2%
CC(C)c1ccc(OCCCCCN2CCOCC2)cc1	-1.3%	3.3%	2.8%	-1.8%	?
SMILES	TbPYK inhibitor	LmPK inhibitor	Sm TGR block	RE007 growth inh	FBPA Giardia inh
Cc1cc(Nc2ccccc2)n(-c2nc3ccccc3[nH]2)n1	-4.8%	1.0%	1.7%	35.5µM*	?
Cc1ccc(/C=C/c2nnc(-c3cccs3)o2)cc1	1.2%	-11.7%	0.4%	-5.5%	0.3%
COCCNC(=O)CCC1CCN(C/C=C/c2ccccc2OC)CC1	2.9%	-1.5%	5.4%	0.3%	-1.0%
COC(=O)c1nc2ccc(N3CCOCC3)cc2c(C)c1C(=O)OC	-3.0%	1.8%	8.1%	-7.0%	7.92µM*
CC1(C)Cc2c(sc(NC(=O)COc3ccccc3)c2C#N)C(C)(C)N1	-0.9%	7.2%	-134.6%	8.3%	2.1%
O=c1cc(-c2ccccc2)[nH]c2nc3ccccc3n12	-8.6%	?	4.8%	-15.6%	-6.9%
CCN(CC)c1c([N+](=O)[O-])ncn1C	-3.2%	-1.5%	-13.4%	7.0%	0.4%
Cc1c(C(=O)NCc2ccc(Cl)cc2)sc2nc3n(c(=O)c12)CCCCC3	?	.	35.5µM*	.	.
O=C1NC(=O)/C(=C\c2ccccc2Oc2ccc(F)c(F)c2)S1	0.2%	5.6%	0.0%	-13.0%	18.5%
COCCNC(=O)CCC1CCN(Cc2cccc(-c3ccc(C)o3)c2)CC1	-5.5%	4.1%	39.8µM*	17.1%	1.2%
O=C(C=Cc1ccc2c(c1)OCO2)c1ccccc1	-11.9%	.	.	?	.
CCOC(=O)C1CCN(C(=O)COc2ccc(Br)cc2Br)CC1	-6.4%	1.9%	.	-4.5%	3.6%
COc1ccc(C(=O)NC(CC(C)C)C(=O)O)cc1 (configuration not stated)	1.7%	.	?	1.0%	.
CCCCn1c(=O)[nH]c(=O)c2c1nc(-c1ccc(-c3ccccc3Br)o1)n2CCOC	-28.5%	-0.5%	?	-24.1%	-7.3%
CC(=O)Nc1cc([As](=O)(O)O)ccc1O	0.2%	-2.2%	7.08µM*	-5.3%	-11.3%
Cc1ccc(CNC(=O)c2ccc(CS(=O)Cc3ccccc3Cl)o2)cc1 (configuration not stated)	-9.8%	2.4%	35.5µM*	0.8%	.
CCOC(=O)C1(Cc2ccccc2C(F)(F)F)CCN(Cc2ccc(COC)o2)CC1	-2.0%	1.1%	-25.8%	2.8%	-8.9%
Nc1cc(-c2ccncc2)c[nH]c1=O	?	8.8%	39.8µM*	-1.6%	1.77µM*
COc1cc2cc(CCCOC(=O)c3ccc4c(c3)OCO4)oc(=O)c2cc1OC	-2.1%	.	50.1µM*	-15.7%	.
CCOc1ccc(N(CC(=O)NCc2ccc(C)cc2)S(=O)(=O)c2c(C)[nH]c(=O)[nH]c2=O)cc1	0.0%	-8.5%	6.0%	-2.8%	.
O=C(Nc1ccccc1)C1Cc2ccccc2CN1C(=O)c1ccco1 (configuration not stated)	-18.3%	1.6%	39.8µM*	18.5%	-9.4%
